Source: PubChem
HT1080NT lethal – kills 2HG-producing HT-1080-NT fibrosarcoma cells; HT-1080-NT fibrosarcoma viability, CellTiter-Glo ATP luminescence, 48 h; Potency, µM (top dose mostly 46.1 µM), inactives show at the top dose activity, negative = less viability, hits mostly cytotoxic; 360,000 tested, 1.6% active; AID 686970;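 also: NT is the 2HG producing partner of a matched IDH1 knockdown line; 0% = DMSO-treated cells and -100% = media-only wells without cells; nearly all actives have a fitted effect of over 55% in size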
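Viability of the 2HG-overproducing fibrosarcoma line after 48 hours of compound exposure at 37 degrees C was determined by luminescence with CellTiter-Glo, and concentration-effect curves were then fitted and categorized.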
S2 tox – reduces viability in counter-screen for ATXN expression inhibitors. S2 cells (HEK-293 line with an ATXN2-luciferase reporter) viability, CellTiter-Fluor protease fluorescence, 24 h. Potency, µM (highest dose often 56.7 µM), usual class: cytotoxic. 400,000 tested, 0.49% active. AID 651635; also: nearly all actives have a fitted effect of over 40% in size
ATXN2 expr inh – reduces ATXN2 reporter expression in HEK-293 cells. HEK-293 ATXN2-luciferase reporter, luminescence, 24 h. Potency, µM (top dose mostly 57 µM), inactives show at the highest dose activity change, negative = inhibition, most hits filed as inhibitors. 360,000 tested, 0.72% active; also: % is scaled to controls: 0 for no effect and ±100 for the full control effect; nearly all actives have a fitted effect of over 55% in size
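ATXN2-luciferase reporter cells (luciferase flanked by upstream and downstream ATXN2 gene portions) were treated 24 h at 37 °C with compounds at up to 57 uM. SteadyGlo luminescence gave expression; GF-AFC fluorescence gave viability.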
KB-V1 MDR tox – KB-V1 MDR subline cytotoxicity | KB-V1 MDR cells viability, CellTiter-Glo, 72 h | Potency, µM (titrated, usually from 46.1 µM), hits mostly cytotoxic | 400,000 tested, 3.4% active; also: % is scaled to controls: 0 for no effect and ±100 for the full control effect; nearly all actives have a fitted effect of over 60% in size
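Cytotoxicity toward P-gp-expressing KB-V1 cells was determined as loss of CellTiter-Glo luminescence after 72 h at 37 degrees C. Compounds were tested in quantitative HTS format across a concentration range, with curves fitted to normalized data.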
KB-3-1 tox – kills parental KB-3-1 adenocarcinoma cells; KB-3-1 viability, CellTiter-Glo ATP luminescence, 72 h; Potency, µM (titrated, usually from 46.1 µM), most hits filed as cytotoxic; 400,000 tested, 1.4% active; AID 1347075; also: % is scaled to controls: 0 for no effect and ±100 for the full control effect; nearly all actives have a fitted effect of over 60% in size
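Here the drug-naive KB-3-1 line serves as comparator for MDR sub-line selectivity; cells received compound titrations, 72 h at 37 °C, then CellTiter-Glo readout.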
HT1080 IDH1KD tx – HT-1080 IDH1 knockdown cell toxicity (counter line); HT-1080 IDH1 knockdown viability, ATP luminescence, 48 h; Potency, µM (top dose mostly 46.1 µM), for inactives: at the highest dose activity, negative = toxicity, actives largely listed as cytotoxic; 360,000 tested, 2% active;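 also: 0% = DMSO wells and -100% = cell-free medium wells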
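IDH1KD HT-1080 cells, 750/well, RPMI + 5% FBS; compound pinned after 2 h settling; 48 h, 37 °C; CellTiter-Glo luminescence; % activity normalised to DMSO and no-cell wells; curves fitted, classed by r2 and efficacy.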
Numbers without * were called inactive; i = inactive; ? = inconclusive; · = not tested or not shown; [ ] = remark or other dose. Rows were chosen to be rich in hits. Some 6.2% of all compounds tested hit in one or more screens of this group. Calls follow the shape of the dose curve; as a rule, active = well fitted curve in the direction sought with a large enough effect; inconclusive = small, poorly fitted or top-dose-only effect, or another doubt; inactive = no such curve, though single readings can be large; an effect the other way counts as inactive or inconclusive. Potency is read from the fitted curve at half-maximal effect.

SMILES | HT1080NT lethal | S2 tox | ATXN2 expr inh | KB-V1 MDR tox | KB-3-1 tox | HT1080 IDH1KD tx
COc1ccccc1Cc1c(-c2ccc(Cl)cc2)nc2c(C)cc(Br)cn12 | ? | ? | ? | ? | 16µM* | ?
O=C(CNc1cc(S(=O)(=O)N2CCCC2)ccc1OCC(F)(F)F)Nc1cccc(C(F)(F)F)c1 | -13% | i | -21% | 9.2µM* | 21µM* | -24%
FC(F)(F)c1ccc(CN2C[C@@H]3C(c4ccc(Cl)nc4)C4(c5cccnc5)CC3(C4)[C@H]2c2ccccc2)cc1 (some centres undefined) | ? | ? | -24% | ? | 15µM* | ?
CC1(C)CC(N2CCN(c3ccccc3)CC2)=CC(=[N+]2CCCC2)C1 | 1.1µM* | i | ? | i | 12µM* | 14µM*
CCOc1ccc(NC(=O)Cn2c(C)cc3ccccc3c2=O)cc1 | · | i | 8% | ? | i | ·
CCOC(=O)C1CCN(C(c2ccccc2OC)c2c(O)cc(C)n(CCOC)c2=O)CC1 (centres undefined) | · | · | · | i | i | ·
COc1ccc(CNC(=O)c2ccc3nc(CCc4ccccc4)oc3c2)cc1OC | · | ? | 28µM* | ? | i | ·
O=C(Nc1ccc2nc(-c3ccc(Br)o3)[nH]c2c1)c1cccs1 | -1% | ? | -6% | 8.2µM* | ? | ?
CCCCn1nc(C(=O)NCC(=O)Nc2c(C)cccc2C)c2ccccc2c1=O | -3% | i | -12% | 1.6µM* | i | 12%
FC(F)(F)c1cnc(-c2cnc(-c3cccnc3)nc2)c(Cl)c1 | 22% | i | 24% | i | i | ?
COc1cccc(/C=c2\s/c(=C\C(=O)C(C)(C)C)[nH]c2=O)c1 | -17% | ? | -7% | 15µM* | ? | -4%
O=C(Nc1c(Cl)cc(Cl)cc1C(=O)NCc1cccnc1)c1ccc(Cl)cc1Cl | -4% | i | -11% | i | ? | -5%
COCCCNC(=O)c1cc2c(=O)n(C)c3ccccc3c2n1C | -17% | i | -9% | 16µM* | 10µM* | -27%
O=C(Cn1cnc2sc(-c3ccccc3)cc2c1=O)NCc1ccco1 | ? | i | 12% | ? | 18µM* | ?
CCc1cc2ccc(C)cc2nc1SCC(=O)Nc1cc(C)on1 | 0% | i | -8% | i | i | 0%
CC=CC(=O)N(CC)c1ccccc1C | · | · | -2% | · | · | ·
COc1ccc(N2CCN(C(CNC(=O)c3cccc(OC)c3)c3cccnc3)CC2)cc1 (centres undefined) | · | ? | -4% | ? | i | ·
Cc1occc1C(=O)N/N=C/c1ccc(N(C)C)cc1 | ? | i | 0% | i | i | 23µM*
N#CC(C#N)=C1SC(=Nc2ccccc2)C(=Nc2ccccc2)N1c1ccccc1 | ? | 27µM* | 27µM* | ? | 21µM* | ?
CN(C)c1cccc(N2CCN(c3nn4c(=O)c5ccccc5nc4s3)CC2)c1 | · | · | · | i | i | ·
CC(=O)Nc1ccc(OC(=O)Cc2ccc(Cl)cc2)cc1 | -7% | i | -10% | i | i | 7%
COc1ccccc1CNC(=O)Cn1c(-c2cccs2)cc2cc(F)ccc21 | · | i | -5% | i | i | ·
CSc1nsc(SCC(=O)Nc2ccc(C(C)=O)cc2)n1 | 1%[9.24 µM] | i | 19% | i | i | 6%
CCCNC(=O)NS(=O)(=O)c1ccc(Cl)cc1 | 0% | i | 4% | i | i | 8%
Cn1c(=O)c2cc(NC(=O)NCCc3cccs3)ccc2n1-c1ccc(C(C)(C)C)cc1 | -6% | i | 8% | i | i | -25%
SMILES | HT1080NT lethal | S2 tox | ATXN2 expr inh | KB-V1 MDR tox | KB-3-1 tox | HT1080 IDH1KD tx
CC1CN(c2ccc([N+](=O)[O-])c(NCCOc3ccccc3)c2)CCN1 (centres undefined) | 15µM* | ? | 0% | ? | i | 16µM*
Cc1ccc(NC(=O)Cn2c(=O)c3cc(Cl)ccc3n3nncc23)cc1 | · | i | 8% | ? | i | ·
Cc1ccc(CN2CCC(c3nc4ccc(Cl)cc4[nH]3)CC2)cc1 | ? | i | ? | ? | i | -19%[9.24 µM]
Cc1ccnc(NC(=O)c2cc3ccccc3o2)c1 | ? | i | ? | ? | ? | ?
O=C(COC(=O)c1c2c(nc3ccccc13)/C(=C\c1cccs1)CCC2)Nc1ccccc1 | -12% | i | -23% | 2.3µM* | 12µM* | -28%
CS(=O)(=O)N1Cc2cc(C(=O)NCC3CC3)nc(-c3cccc(-c4cccnc4)c3)c2[C@@H]1CCO | ? | i | -19% | i | ? | ?
Cc1ccc(C(=O)c2cn(Cc3cccc(Cl)c3)c3nc(C)ccc3c2=O)cc1 | · | i | ? | ? | i | ·
CCOCCCNC(=O)/C(C#N)=C/c1cc(Br)c(O)c(Br)c1 | 2.3µM* | i | -12% | 3.7µM* | 6.5µM* | 2.1µM*
COc1ccc(C=CC(=O)c2ccc(OC)c(OC)c2O)cc1OC | ? | i | 2% | ? | i | 26µM*
CCO[C@@H]1OC(C(=O)NCc2nc3ccccc3[nH]2)=C[C@H](C2CC2)[C@H]1CCCO | 18µM* | ? | -5% | i | 5.2µM* | ?
CCCCOC(=O)c1ccc(NC(=O)c2ccc3c(c2)CCCN3S(C)(=O)=O)cc1 | · | ? | 7.1µM* | ? | i | ·
N#Cc1c(NC(=O)c2cccc3ccccc23)sc2c1CCCC2 | · | · | 12% | · | · | ·
NCCc1c(-c2ccccc2)n(-c2ccccc2)c2ccccc12 | 15µM* | ? | 28µM* | ? | i | 21µM*
Cc1cc(C(=O)C(=O)O)c(C)n1-c1ccc(Cl)cc1 | 7% | i | 5% | ? | i | -3%
O=C(Nc1ccc(Cl)c(S(=O)(=O)N2CCOCC2)c1)c1ccc(Cl)nc1 | -4% | ? | ? | ? | ? | -13%
COc1ccc(CCNC(=O)C(C)n2nc(C)c3c(C)n(-c4ccc(C)cc4)nc3c2=O)c(OC)c1 (centres undefined) | 21µM* | ? | ? | i | i | -25%
Cc1cccc(NC(=S)NNc2ncc(C(F)(F)F)cc2Cl)c1 | -1% | i | ? | 15µM* | ? | -17%
CCC12CN3CC(C)(CN(C1)C3c1c(C)[nH]c3ccccc13)C2=O (centres undefined) | · | i | 10% | i | i | ·
CC1=C(C(=O)Nc2cc(C(=O)NCc3ccccc3)ccc2C)SCCO1 | ? | i | · | 21µM* | i | ?
O=C(NC(NC(=S)Nc1c(Cl)cc(Cl)cc1Cl)C(Cl)(Cl)Cl)OCc1ccccc1 (centres undefined) | ? | i | -18% | 12µM* | ? | ?
